TDP-43 yeast inh – qHTS of TDP-43 Inhibitors | AID 652104, 2013 | Potency, µM (top dose mostly 46.1 µM), actives largely listed as activators | TDP-43 expressing yeast growth rescue, BacTiter-Glo, 24 h | hit rate 1.8% among 410,000; further: nearly all actives have a fitted effect of over 50% in size
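Growth rescue of TDP-43-toxic yeast measured as ATP luminescence (BacTiter-Glo). Cells grown to mid-log in raffinose, induced in galactose at OD600=0.02, exposed to compound 24 hr at 30 deg C.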
Abeta yeast res – qHTS for compounds that reverse cellular toxicity of Amyloid beta (A-beta) peptide in yeast: Primary Screen; AID 1347071, 2019; hit rate 0.063% among 410,000; yeast expressing A-beta42, growth rescue, OD600, 48 h; response scale: 0% DMSO, 100% iron-clioquinol control; Potency, µM (series often up to 46.1 µM), actives largely listed as activators; further: nearly all actives have a fitted effect of over 55% in size
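Growth rescue measured by 600 nm absorbance after 48 h yeast culture at 30 C with compound. Values normalized between DMSO and an equimolar ferric chloride plus clioquinol control.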
aSyn rescue – qHTS of alpha-syn Inhibitors; Yeast expressing alpha-synuclein, growth rescue, BacTiter-Glo, 24 h; hit rate 0.14% among 370,000; Potency, µM (titrated, usually from 46.1 µM), hits mostly activators; further: nearly all actives have a fitted effect of over 65% in size
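Galactose-induced alpha-syn yeast (OD600=0.02, raffinose-pregrown) + pinned cpd, 24 hr, 30 deg C; growth by BacTiter-Glo luminescence. Growth restoration scores as activation.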
FUS yeast rescue – qHTS for Suppressors of FUS Proteinopathy: Primary screen using FUS-linked yeast assay. S. cerevisiae FUS-expressing, growth rescue, OD600, 24 h. Potency, µM (titrated, usually from 76.6 µM), most hits filed as activators. hit rate 0.24% among 390,000; further: nearly all actives have a fitted effect of over 55% in size
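Galactose (2%) drives FUS expression in yeast precultured in raffinose; seeding density OD 0.005. Test compounds incubated 24hr at 30C and 99% humidity before absorbance at 600 nm was measured.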
Hits are given with their value; 0 = inactive; ? = inconclusive; - = not tested or not shown; [ ] = another dose, or the depositor's remark. Sampled rows, rich in hits. Any-hit rate of the full collection: about 2.1%. The call rests on the fitted dose curve; in most records, active means well fitted curve in the direction sought with a large enough effect; inconclusive means small, poorly fitted or top-dose-only effect, or another doubt; inactive means no such curve, though single readings can be large; an effect the other way counts as inactive or inconclusive.

SMILES	TDP-43 yeast inh	Abeta yeast res	aSyn rescue	FUS yeast rescue
COc1ccc(C(C)=O)cc1CSc1nnc(Nc2ccc(C)cc2C)s1	20µM	0	?	0
Cc1ccccc1C(=O)Nc1cccc(NC(=O)c2ccc(C(C)(C)C)cc2)c1	0	0	-	0
Cc1cc(C)cc(OC(=O)c2cc(-c3ccc(Cl)cc3)on2)c1	0	0	-	0
COc1ccc([C@H]2CC(=O)C=C(c3ccc(Cl)cc3C)C2)cc1	18µM	0	0	?
CC(=O)c1ccc(NC(=O)c2cnn3c2NC(=C2CC2)C=C3C(F)F)cc1	-	-	0	-
Cc1ccc(S(=O)(=O)N2[C@@H](c3ccccc3)C(C(=O)O)=CC[C@H]2c2cccc(Cl)c2)cc1	35µM	0	0	0
C(=C\c1nc(-c2ccncc2)no1)/c1ccccc1	11.2µM	0	0	0
N#Cc1ncc(Cc2ccccc2)nc1C#N	14.1µM	0	0	0
COc1cccc(-c2cn3c(n2)sc2cc(C(=O)NCc4cccs4)ccc23)c1	0	0	-	0
CN(C(=O)CSc1nc(-c2ccccc2)cn1N)C(c1ccccc1)c1ccccc1	0	0	0	32µM
Cc1ccc(-n2c(C)nc3c(cnn3-c3ccccc3Cl)c2=O)cc1C	11µM	0	0	0
Cn1cccc1/C=C(/C#N)C(N)=S	0	0	0	0
COC(=O)c1ccc(OCC2c3cc(OC)c(OC)cc3CCN2C(=O)c2ccc(F)cc2)cc1 (stereo not drawn)	35.5µM	0	0	?
CCCCC(=O)NNC(=S)NC(=O)CCC	0	?	25.1µM	0
Brc1ccccc1-c1nc2c3ccccc3ncn2n1	14.1µM	0	0	0
COc1ccc(CNC(=O)CCc2c(C)nc3c4cccnc4nn3c2C)cc1	0	0	-	0
Cc1cccc(/C=N/Nc2nncc3ccccc23)c1	0	0	0	0
CC(C)NC(=O)N1[C@H](c2cccs2)[C@@H](C)C(=O)[C@@H](C)[C@@H]1c1cccs1	0[9.22 µM]	0	-	0
COc1cccc(CNC(=O)c2cccc(NC(=O)c3nsc4ccccc34)c2)c1	35.5µM	0	-	0
CCCCCc1ccc(-c2cn(CCc3c[nH]c4ccccc34)nn2)cc1	0	0	0	0
O=C(NCC(c1ccco1)S(=O)(=O)c1ccc(Cl)cc1)c1ccc(C(F)(F)F)cc1 (stereo not drawn)	15.8µM	0	-	0
O=C1CSC2(C(=O)N(Cc3cccc(C(F)(F)F)c3)c3ccccc32)N1c1ccc(F)c(F)c1 (stereo not drawn)	?	0	0	?
C[C@]1(C(=O)NCCCNc2ncc(C(F)(F)F)cc2Cl)C=C[C@@H](Cc2ccccc2)N1C(=O)c1ccccc1	?	0	?	25.1µM
COc1ccc(/C=C2\CCc3ccccc3C2=O)cc1O	14.1µM	0	0	0
O=C(NC(=S)NCCc1ccc(Cl)cc1)c1ccco1	14.1µM	?	0	0
SMILES	TDP-43 yeast inh	Abeta yeast res	aSyn rescue	FUS yeast rescue
CCc1ccc(C(=O)c2cn(CC(=O)Nc3cc(OC)ccc3OC)c3nc(C)ccc3c2=O)cc1	0	0	-	35.5µM
Cc1ccc(C(=O)/C=C/Nc2ccccc2C(N)=O)o1	0	0	11µM	0
CCOc1ccc(C2C(=O)N(C3CCCCCC3)CC(=O)N2Cc2ccccc2)cc1OC (stereo not drawn)	0	0	-	?
O=C(/C=C/c1cccc([N+](=O)[O-])c1)c1ccc([N+](=O)[O-])o1	0	0	0	0
O=C(CCC1N=C2c3ccccc3N=C(SCc3ccc(Cl)cc3)N2C1=O)NCCc1ccccc1 (stereo not drawn)	0	0	-	31.6µM
Cc1ccc(CCNS(=O)(=O)c2ccc3c(c2)CC(C)N3C(=O)C2CCC2)cc1 (stereo not drawn)	?	0	-	0
CCSC1=NC2(CCN(C(=O)NC3CCCCC3)CC2)N=C1c1ccc(C)cc1	0	0	-	0
Nc1cc(N2CCCCC2)c([N+](=O)[O-])cc1Cl	?	0	0	-
Cc1cccc(C2NC(=O)c3c(sc4c3CCN(C)C4)N2)c1O (stereo not drawn)	0	0	-	0
COc1ccc([C@H]2CC(=O)C=C(c3ccc(OC)cc3OC)C2)cc1	0	0	0	?
O=C(Nc1ccccc1Sc1ccccc1)c1ccccc1	11.2µM	?	0	0
O=C(NCCC1=CCCCC1)C1CCN(C(=O)N2CCOc3ccc(Cl)cc32)CC1	28.2µM	?	-	0
COc1ccc(-c2noc(CCc3ccccc3)n2)cc1	17.8µM	0	0	0
COc1cccc(-n2c(C)nc3c(cnn3-c3ccc(C)c(C)c3)c2=O)c1	22µM	0	-	0
Cc1ccc(C)c(CSC2=NC(C)(C)Nc3ccccc32)c1	0	0	-	0

Compound activity deposited in PubChem by National Center for Advancing Translational Sciences (NCATS).
